Measurements: PubChem BioAssay AID743395 (Broad Institute, 2014)
The whole screen tested about 1,200 compounds, of which about 480 (40%) were called active. No rule for the calls is given here. The set was probably picked from earlier hits. Not all results are given here. Entries that show only a call come without a potency. Potency and affinity values are given separately.

Assay: HepG2 cell cytotoxicity, dose response, cytotoxicity control, CellTiter-Glo luminescence, cherry-pick, set 2 (AID 743395)
Details: HepG2 viability, CellTiter-Glo ATP luminescence, 72 h; series mostly up to 26 µM

Row | SMILES | outcome
1 | CSc1ccccc1NC(=O)COC(=O)CCC(=O)c1ccc(F)cc1 | inactive
2 | CC(=O)OCCn1c2nc(=O)[nH]c(=O)c-2nc2cc(C)c(C)cc21 | inactive
3 | COc1cccc(NC(=O)N(C)C[C@H]2OCc3ccccc3-c3c(n(C)c4ccccc34)C(=O)N([C@H](C)CO)C[C@H]2C)c1 | inactive
4 | O=C(c1[nH]ncc1-c1cccc(Br)c1)C1CO1 (centres undefined) | inactive
5 | CC(C)CCNC(=O)C(=O)Nc1ccc2c(c1)N(S(=O)(=O)c1cccs1)CCC2 | inactive
6 | CCOC(=O)C1=CN(Cc2cccc(I)c2)S(=O)(=O)N(C)C1C (centres undefined) | inactive
7 | CC(C)c1nc2oc3c(NCCO)ncnc3c2c2c1COC(C)(C)C2 | inactive
8 | O=CNc1cc(-c2ccc(C(=O)NC3CC3)cc2)cn2c(-c3ccccc3)cnc12 | inactive
9 | COc1ccc(-c2cnc3c(NC=O)cc(-c4ccccc4)cn23)cc1OC | inactive
10 | COc1cc(-c2cnc3c(NC=O)cc(-c4cccc(C(F)(F)F)c4)cn23)cc(OC)c1OC | inactive
11 | O=C(COC(=O)Cc1ccsc1)Nc1cccc(F)c1 | inactive
12 | COc1cccc2cc(C(=O)NCCN3CCOCC3)c(=O)oc12 | inactive
13 | COc1ccccc1OCCNC(=O)CCNC(=O)c1ccccc1OC | inactive
14 | NS(=O)(=O)c1ccc(NC(=O)c2cccc3cc4ccccc4nc23)cc1 | inactive
15 | O=C1NC(Cc2ccc(O)cc2)c2nc3ccc(Br)cc3c(=O)n2-c2cc3ccccc3cc21 (centres undefined) | inactive
16 | COc1ccccc1S(=O)(=O)N1CC[C@@H]2[C@@H](CO)N(C)c3ccc(-c4ccc(F)cc4)cc3[C@@H]21 | inactive
17 | COc1ccccc1Cc1c(-c2ccc(Cl)cc2)nc2ccc(Br)cn12 | inactive
18 | O=C(O)CCCCCCCCc1cn(Cc2ccc(C(=O)c3ccccc3)cc2)nn1 | inactive
19 | CC1CCN(S(=O)(=O)N2CCCC(C(=O)NCc3ccccc3Cl)C2)CC1 (centres undefined) | inactive
20 | C[C@@](Cc1ccc(O)c(O)c1)(NN)C(=O)O | inactive
21 | COc1ccc(NC(=O)c2cc(C3CC3)on2)c(OC)c1 | inactive
22 | Cc1ccc(Nc2nc(CSc3nnc(-c4cccnc4)n3-c3ccccc3F)cs2)cc1 | inactive
23 | Cc1cc(C(=O)CCC(=O)NC(C)c2ccc(S(N)(=O)=O)cc2)c(C)s1 (centres undefined) | inactive
24 | Cc1c(Cl)cccc1NC(=O)C1CC(=O)N(C2CCCC2)C1 (centres undefined) | inactive
25 | COCCNC(=O)C1CCCN(C(=O)c2cc(-c3cccs3)oc2C)CC1 (centres undefined) | inactive

Row | SMILES | outcome
26 | O=C1NN(c2cccc(Br)c2)C(=O)/C1=C\c1ccc(O)cc1 | inactive
27 | O=C1c2cccc3c([N+](=O)[O-])ccc(c23)C(=O)N1Cc1cccnc1 | inactive
28 | CCN1C(=O)c2cccc3c(S(=O)(=O)N(C(C)=O)c4ccc(OC(C)=O)cc4)ccc1c23 | inactive
29 | Cc1ccc(N2C(=O)c3cccc4c([N+](=O)[O-])ccc(c34)C2=O)c2cccnc12 | inactive
30 | CCOc1ccc(NC(=O)c2ccc(NC(=O)CN3C(=O)C(=O)N(CC(C)C)C3=O)cc2)cc1 | inactive
31 | CC1C2CCC(C2)C1OC(=O)c1ccccc1C(=O)O (centres undefined) | inactive
32 | CCCCn1nc(NC(=O)CC)c2cc3cc(OC)ccc3nc21 | inactive
33 | O=C1CCC(CCc2nc3ccccc3[nH]2)(c2ccccc2)C(=O)N1 (centres undefined) | inactive
34 | N#C/C(=C\c1ccccn1)c1nc2ccccc2s1 | inactive
35 | O=C(C[C@@H]1C[C@H]2c3cc(NC(=O)CC4CC4)ccc3O[C@H]2[C@H](CO)O1)NCc1cccc(F)c1 | inactive
36 | COC(=O)C1(C)CCCC2(C)C3CCC(C(C)C)C(CO)C3C(CO)CC12 (centres undefined) | inactive
37 | CCSc1nnc(N2C(=O)C(O)=C(C(=O)c3ccco3)C2c2cccc(OC)c2)s1 (centres undefined) | inactive
38 | Cc1cccc(C)c1OCC(=O)OCC(=O)Nc1ccc(Cl)cn1 | inactive
39 | O=C(Nc1ccc(Cl)cn1)c1cccc2ccccc12 | inactive
40 | CC(=Nc1ccccc1O)c1sc2ccccc2c1O | inactive
41 | COc1ccc(N=C2C(=O)N3CCCc4cccc2c43)cc1 | inactive
42 | CCN(C(=O)CSc1nc2ccccc2c(=O)n1-c1ccccc1F)C1CCS(=O)(=O)C1 (centres undefined) | inactive
43 | O=C(CN1C(=O)NC2(CCCCCCC2)C1=O)Nc1ccc(Br)cc1 | inactive
44 | Nc1ccccc1C(=O)N1O[C@@H]2C=C[C@H]1C2 | inactive
45 | CCOC(=O)c1sc2nc(Cc3ccc(Cl)cc3)[nH]c(=S)c2c1C | inactive
46 | CCOC(=O)c1sc(NC(=O)c2c(CC)noc2C)nc1C | inactive
47 | CC1CCN(C(=O)c2ccc(S(=O)(=O)N3CCCC3)cc2)CC1 | inactive
48 | Cc1noc(C)c1C(=O)NCC1COc2ccccc2O1 (centres undefined) | inactive
49 | N#CC1c2ccccc2-c2ccccc2N1C(=O)c1ccccc1 (centres undefined) | inactive
50 | Cc1ccc(NC(=O)CSC2=NN3CCCC(=O)N=C3S2)c(C)c1 | inactive

Row | SMILES | outcome
51 | Fc1ccccc1/C=N/NC(=S)Nc1ccc(Cl)cc1Cl | inactive
52 | COc1ccc(Cl)cc1NC(=O)CN(C)CC(=O)Nc1cc(OC)c(OC)c(OC)c1 | inactive
53 | COc1cccc(NC(=O)CN2C(=O)NC3(CCCCCC3)C2=O)c1 | inactive
54 | CC(=O)Nc1ccc(NC(=O)COc2cccc3c2OC(C)(C)C3)cc1 | inactive
55 | CCOC1=C/C(=C/c2c(N)n3nc(S(=O)(=O)CC)sc3nc2=O)C=CC1=O | inactive
56 | Cc1cccc(NC(=O)c2ccccc2NC(=O)C2CCCCC2)c1C | inactive
57 | Fc1ccc(/C=N/NC(=S)Nc2ccc(Cl)cc2Cl)cc1 | inactive
58 | COc1ccc(C=NNC(=O)CCCC(=O)NN=Cc2ccc(OC)c(O)c2)cc1O | inactive
59 | COc1cc(/C=C/C(=O)c2ccc3c(c2)OCO3)cc(Cl)c1O | inactive
60 | COc1ccc(/C=N/NC(=O)c2c(C)nc3ccc(Br)cn23)cc1OC | inactive
61 | Cc1cc(NC(=O)CN2C(=O)NC3(CCCCCC3)C2=O)ccc1Br | inactive
62 | Cc1cnc(NC(=O)CCc2ccccc2)s1 | inactive
63 | CCn1c(SC(C)C(=O)NCC2CCCO2)nc2ccccc21 (centres undefined) | inactive
64 | CCC1=Nc2cc(C(=O)NCc3cccnc3)ccc2Sc2ccc(C)cc21 | inactive
65 | COc1cc(C(=O)NCC2CCCO2)ccc1OCc1ccc(Cl)cc1 (centres undefined) | inactive
66 | COc1ccccc1OCC(O)CN1C(=O)NC(C)(C)C1=O (centres undefined) | inactive
67 | C/C=C/c1ccc([C@H]2[C@@H](CNC(=O)CC)N(C(=O)COC)[C@H]2CO)cc1 | inactive
68 | CCN(C(=O)COC(=O)/C=C/c1c(C)nn(-c2ccccc2)c1C)c1c(N)n(Cc2ccccc2)c(=O)[nH]c1=O | inactive
69 | CN(Cc1ccco1)c1ncnc2ccc(-c3ccc4c(ccn4C)c3)cc12 | inactive
70 | COc1ccccc1C(=O)Nc1ccc2c(c1)nc(CCNC(=O)c1ccco1)n2C | inactive
71 | CC1(C)Cc2c(c(-c3ccco3)nc3sc4c(NCCN5CCOCC5)ncnc4c23)CO1 | inactive
72 | O=C(c1cccc(S(=O)(=O)N2CCOCC2)c1)N1CCCC(C(F)(F)F)C1 (centres undefined) | inactive
73 | CN(CCOc1ccc(Cl)cc1)C(=O)c1cccc(S(=O)(=O)N2CCN(c3ccccc3)CC2)c1 | inactive
74 | CCN(CC)S(=O)(=O)c1ccc(NC(=O)C2CC(=O)N(c3ccc4c(c3)OCCO4)C2)cc1 (centres undefined) | inactive
75 | Cc1cc(C(=O)N/N=C/c2ccc3c(c2)OCO3)c2ccccc2n1 | inactive

Row | SMILES | outcome
76 | Cn1cc(C(=O)OCC2CCN(CCNS(C)(=O)=O)CC2)c2ccccc21 | inactive
77 | CCOc1ccc(NC(=O)c2ccccc2NC(=O)CNC2CCCC(C)C2C)cc1 (centres undefined) | inactive
78 | COc1cc(C(=O)Nc2ccc(C)cc2)c2ccccc2n1 | inactive
79 | COc1ccc(OCC(=O)N/N=C/C=C/c2ccccc2)cc1 | inactive
80 | COc1ccc2[nH]c(C(=O)N/N=C/c3ccc(OC)c(O)c3)cc2c1 | inactive
81 | CC(C)C[C@@H](COCc1ccc(C(F)(F)F)cc1)N1CCN(C(=O)c2ccc(C(F)(F)F)cc2)CCC1=O | inactive
82 | CN(CC(=O)NCCc1ccc(S(N)(=O)=O)cc1)CC(=O)Nc1ccc(Cl)c(C(F)(F)F)c1 | inactive
83 | Nc1c2c(nc3ccccc13)CCCC2 | inactive
84 | CCOC1=C2CN(S(=O)(=O)c3ccc(C)cc3)CC[C@@H]2N(S(=O)(=O)c2ccc(C)cc2)[C@H](c2ccccc2)C1 | inactive
85 | CCOC(=O)C1CCCN(c2nc3ccccc3nc2NS(=O)(=O)c2ccc(C)cc2)C1 (centres undefined) | inactive
86 | C[C@H]1C[C@H]2[C@@H]3CCC4=CC(=O)C=C[C@]4(C)[C@@]3(F)[C@@H](O)C[C@]2(C)[C@@]1(O)C(=O)CO | inactive
87 | C[C@@H]1CN([C@H](C)CO)S(=O)(=O)c2ccc(-c3ccc(C#N)cc3)cc2O[C@H]1CN(C)Cc1cccc(F)c1 | inactive
88 | COc1cccc(S(=O)(=O)N(C)C[C@@H]2Oc3cc(C4=CCCC4)ccc3S(=O)(=O)N([C@@H](C)CO)C[C@H]2C)c1 | inactive
89 | Cc1ccc(-c2ccc3c(c2)O[C@H](CN(C)C(=O)Nc2ccc(C(F)(F)F)cc2)[C@@H](C)CN([C@@H](C)CO)S3(=O)=O)cc1 | inactive
90 | Cc1ccc(-c2ccc3c(c2)O[C@H](CN(C)C(=O)Nc2ccc(F)cc2)[C@@H](C)CN([C@@H](C)CO)S3(=O)=O)cc1 | inactive
91 | Cc1ccc(-c2ccc3c(c2)O[C@@H](CN(C)C(=O)Nc2ccc(F)cc2)[C@@H](C)CN([C@H](C)CO)S3(=O)=O)cc1 | inactive
92 | Cc1ccc(-c2ccc3c(c2)O[C@@H](CN(C)C(=O)Nc2ccc(F)cc2)[C@@H](C)CN([C@@H](C)CO)S3(=O)=O)cc1 | inactive
93 | C[C@@H]1CN([C@H](C)CO)S(=O)(=O)c2ccc(-c3ccc(C#N)cc3)cc2O[C@H]1CN(C)Cc1ccccn1 | inactive
94 | C[C@H]1CN([C@@H](C)CO)S(=O)(=O)c2ccc(C3=CCCCC3)cc2O[C@@H]1CN(C)C(=O)Cc1ccncc1 | inactive
95 | CC(=O)c1c(C)[nH]c(C(=O)OCc2nnc(-c3ccc([N+](=O)[O-])cc3)o2)c1C | inactive
96 | C[C@@H]1CN([C@@H](C)CO)S(=O)(=O)c2ccc(-c3ccc(C#N)cc3)cc2O[C@H]1CN(C)Cc1cccc(F)c1 | inactive
97 | C[C@@H]1CN([C@H](C)CO)S(=O)(=O)c2ccc(C#CC3CC3)cc2O[C@H]1CN(C)Cc1ccccn1 | inactive
98 | Cc1ccc(-c2ccc3c(c2)O[C@H](CN(C)C(=O)Nc2ccc(C(F)(F)F)cc2)[C@H](C)CN([C@@H](C)CO)S3(=O)=O)cc1 | inactive
99 | C[C@@H]1CN([C@@H](C)CO)S(=O)(=O)c2ccc(C#Cc3ccc(F)cc3)cc2O[C@H]1CN(C)C(=O)c1ccccn1 | inactive
